Source: PubChem BioAssay (NCI)
About 83,000 compounds went through this panel and 20% of them were active in at least one assay; those are over-represented in the sample as a whole.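 Each cell line was grown in a 96-well plate and treated with one concentration of compound for 48 hours. Values below 10 were considered active.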 Calls of active or inactive are those of the source.

Assays:
Assay in all cases: NCI-60 one-dose screen, 48 h (100 = growth as untreated, 0 = no growth, -100 = all killed)
Conditions in all cases: 10 µM unless noted
[1] = test system: SR leukemia
[2] = test system: RPMI-8226 leukemia
[3] = test system: OVCAR-8 ovarian
[4] = test system: OVCAR-5 ovarian
[5] = test system: OVCAR-4 ovarian
[6] = test system: SK-OV-3 ovarian
[7] = test system: IGROV1 ovarian
[8] = test system: OVCAR-3 ovarian
[9] = test system: HS 578T breast
[10] = test system: NCI/ADR-RES ovarian

Measured: growth

COc1c(B(O)O)cccc1-c1nc2ccc3cn[nH]c3c2c2c1CCCC2
inactive: [1] 71.8% | [2] 45.8% | [3] 48.4% | [4] 76.1% | [5] 77.3% | [6] 25.3% | [7] 57.9% | [8] 57% | [10] 65.2%
active: [9] -17.9%

CCOC(=O)/C(F)=C/C1CC1CCc1ccc(OCC)cc1 (stereo not given)
inactive: [1] 78.6% | [2] 99.3% | [3] 101% | [4] 108% | [5] 94.8% | [6] 75.3% | [7] 92.5% | [8] 103% | [9] 94.5% | [10] 101%

COc1ccc2c(c1)C(Sc1ccc(F)cc1)c1c(nc(N)c(C#N)c1N)O2 (stereo not given)
inactive: [1] 38% | [2] 71.7% | [3] 90.1% | [4] 122% | [5] 97.8% | [6] 122% | [7] 70.6% | [8] 128% | [9] 85.5% | [10] 95.3%

CN1CCN(C(=O)Oc2cc3c(c4ccccc24)[C@H](CCl)CN3C(=O)c2cc3cc(OCCCN4CCC4)ccc3[nH]2)[C@H]2CSSC[C@H]21
active: [1] -21.2% | [2] -31.2% | [3] -13.1% | [4] -19.6% | [5] -1.62% | [6] -16.5% | [7] 4.39% | [8] -10.9% | [9] -7.11% | [10] -29.2%

Cc1cc(C(NC(=O)CCCCCNc2cccc3c2C(=O)N(C2CCC(=O)CC2=O)C3=O)c2cccc(N(C)C)c2)c(O)c2ncccc12 (stereo not given)
inactive: [1] 25.3% | [2] 15.6% | [4] 38.1% | [5] 33.2% | [8] 16.3% | [9] 19.6% | [10] 50.6%
active: [3] 2.18% | [6] -2.15% | [7] 1.63%

COc1ccc(/C=C/C(=O)c2ccc(OC)c(S(N)(=O)=O)c2)c(C(F)(F)F)c1
active: [1] 0.801% | [2] 3.98% | [3] 6.69% | [4] 3.65% | [7] 1.64% | [10] -31.4%
inactive: [5] 18.6% | [6] 66.6% | [8] 15.8% | [9] 49.3%

O=C(c1cc2cc(OCCCN3CCC3)ccc2[nH]1)N1C[C@@H](CCl)c2c1cc(OCc1ccccc1)c1ccccc21
active: [1] -9.25% | [2] -37.1% | [3] -37.6% | [4] -76.9% | [5] -57.7% | [6] -9.06% | [7] -53.8% | [8] -29.5% | [9] -8.06% | [10] -34.9%

COc1cccc(NC(=O)c2ccc(NC(=O)CCl)s2)c1
inactive: [3] 10.2% | [4] 47.3% | [5] 94.6% | [8] 35.8% | [9] 65.9% | [10] 22.5%
active: [1] -0.752% | [2] -22.9% | [6] -1.99% | [7] -13.4%

COc1sc(/C=N/NC(=O)c2[nH]c3ccc(Br)cc3c2-c2ccccc2)cc1Br
active: [1] 4.82% | [2] 9.25% | [4] 0.79% | [8] -0.827% | [10] -64.9%
inactive: [3] 12% | [5] 41.9% | [6] 40.2% | [7] 11.8% | [9] 20.7%

Clc1ccc(CNc2nc(SCCN3CCOCC3)nc3c2cnn3CC(Cl)c2ccc(Br)cc2)cc1 (stereo not given)
inactive: [3] 44.3% | [4] 75.5% | [5] 44.6% | [6] 62.5% | [7] 67.9% | [8] 56.5% | [9] 49.4% | [10] 34.5%
active: [1] -14.9% | [2] 1.89%

COC(=O)CSC1=C(C)C(=O)C(OC)=C(OC)C1=O
inactive: [1] 57% | [2] 65.6% | [3] 92.2% | [4] 110% | [5] 94.2% | [6] 100% | [7] 106% | [8] 91.8% | [9] 79.2% | [10] 96.6%

Cc1ccc(C(=O)Nc2cc(-c3ccncc3)cc(C(F)(F)F)c2)cc1C#Cc1cnc2cccnn12
active: [1] -11.9%
inactive: [2] 20% | [3] 50.4% | [4] 53.5% | [5] 63.5% | [6] 127% | [7] 54.4% | [8] 95.6% | [9] 23% | [10] 50.2%

CCN1C(=O)N(CC)C2NNC(Sc3c(C(=O)O)c4ccccc4n(CC(C)C)c3=O)=NC21 (stereo not given)
active: [2] 8.29% | [8] 4% | [9] -2.68% | [10] -27.6%
inactive: [1] 11.1% | [3] 11.8% | [4] 24.2% | [5] 67% | [6] 40.6% | [7] 20%

CC(C)(C)c1cc(-c2cc(-c3ccccc3)[nH]c(=O)c2C#N)cc(C(C)(C)C)c1
inactive: [1] 43.4% | [2] 66.9% | [4] 45.9% | [6] 43.7% | [7] 35.1% | [8] 27.1% | [10] 25.9%
active: [3] 7.14% | [5] 5.22% | [9] -3.49%

O=C(CSc1nc2sc3c(c2c(=O)n1-c1ccc(Cl)cc1)CCCC3)N/N=C/C=C/c1ccccc1
inactive: [8] 78.3%
active: [1] -23.2% | [2] -0.68% | [3] -51.3% | [4] -38.9% | [5] -31% | [6] -11.2% | [7] -5.52% | [9] -16.9% | [10] -10.7%

Cc1nn(-c2ccccc2)c2nc(C)n(CC(=O)N/N=C/c3cccc([N+](=O)[O-])c3)c(=O)c12
inactive: [1] 85.8% | [2] 85.3% | [3] 98.5% | [4] 109% | [5] 91.2% | [6] 92.8% | [7] 91.8% | [8] 106% | [9] 92.7% | [10] 97%

COc1cc(C2CC(c3ccc(S(=O)(=O)NCCNc4nc(N(C)C)nc(N5CCOCC5)n4)cc3)=Nc3c(N)nc(N)nc3N2)cc(OC)c1OC (stereo not given)
inactive: [1] 93.3% | [2] 84.9% | [3] 103% | [4] 93.4% | [5] 95.1% | [6] 115% | [7] 105% | [8] 105% | [9] 76.6% | [10] 92.8%

COc1ccc2[nH]c(=O)cc(-n3ncc(C(=O)/C=C/c4cc(OC)c(OC)c(OC)c4)c3C)c2c1
active: [1] -11.8% | [2] -45.2% | [4] -26.3% | [6] 6.3% | [7] -0.815% | [8] -34.6% | [10] 7.59%
inactive: [3] 14.5% | [5] 36.5% | [9] 57.3%

COC(=O)c1c(C(=O)OC)c2ccc3c4ccccc4ccc3n2c1C(=O)C(C)Br (stereo not given)
active: [1] 3.43% | [2] 3.26%
inactive: [3] 15.6% | [4] 75.7% | [5] 41.4% | [6] 81.9% | [7] 42.2% | [8] 16.7% | [9] 65.6% | [10] 37.5%

CS(=O)(=O)c1ccc(-n2nc(C(=O)NCc3ccccc3)cc2-c2ccc(Cl)cc2)cc1
inactive: [1] 76.7% | [2] 56.8% | [3] 89.9% | [4] 105% | [5] 71% | [6] 104% | [7] 95.9% | [8] 99.7% | [9] 110% | [10] 83.9%

COc1ccc(NC(=O)N/N=C/c2c[nH]c3ccccc23)cc1
inactive: [1] 23.4% | [2] 24.9% | [3] 20.5% | [4] 37.4% | [5] 69.9% | [6] 37.5% | [7] 40.8% | [9] 27.1% | [10] 15.3%
active: [8] -34.1%

COc1ccc2ccccc2c1/C=C1\SC(=Nc2ccc(O)cc2)NC1=O
active: [2] -12.7% | [3] 9.1% | [10] -5.75%
inactive: [1] 20.8% | [4] 10.3% | [5] 56.2% | [6] 29.6% | [7] 11.3% | [8] 35.5% | [9] 24.1%

Cc1nn(-c2ccccc2)c2nc(C)n(CC(=O)N/N=C/c3ccccc3O)c(=O)c12
inactive: [1] 54.7% | [2] 29.1% | [3] 22% | [4] 46.6% | [5] 31.2% | [6] 25% | [7] 24.2% | [8] 51.3% | [9] 55.4% | [10] 16.7%

Nc1nc(-c2ccccc2)c(N=Nc2ccc(Cl)cc2Cl)s1
inactive: [3] 12.1%
active: [1] -33.6% | [2] 7.32% | [4] -61.9% | [5] -2.75% | [6] 7.41% | [7] -29.7% | [8] -70.3% | [9] -28.2% | [10] -57%
